ELG1 repair inh: qHTS screen for small molecules that inhibit ELG1-dependent DNA repair in human embryonic kidney (HEK293T) cells expressing luciferase-tagged ELG1; HEK293T ELG1-luciferase reporter, luminescence, 16 h; DNA damage induced by 5-fluorouridine; Potency, µM (titrated, usually from 46.1 µM), for the others: top-dose activity change, negative = inhibition, actives largely listed as inhibitors; hit rate 2.3% among 330,000; AID 504467, 2011; also: % is scaled to controls: 0 for no effect and ±100 for the full control effect; nearly all actives have a fitted effect of over 55% in size
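5-Fluorouridine DNA damage + compound/DMSO, 2,000 cells/well, 16 h, 37 °C/5% CO2. ONE-Glo, 30 min RT, luminescence. Readout = decrease in reporter signal.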
SMN2 splice up: qHTS Assay for Enhancers of SMN2 Splice Variant Expression; HEK293 SMN2-luciferase splicing reporter, luminescence, 30-36 h; AID 1458, 2008; Potency, µM (series often up to 46.1 µM), for the others: top-dose activity change, positive = activation, hits mostly activators; hit rate 2.8% among 210,000; also: % of control where 0% means no effect; nearly all actives have a fitted effect of over 55% in size
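HEK293 cells carry an SMN2 […]–luciferase reporter in which exon 7 inclusion puts luciferase in frame. Cells were plated 10-12 h before compound addition, then incubated 30-36 h at 37C. ONE-Glo luminescence was read; sodium butyrate at 4.5 mM final served as control.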
NPC1 promoter act: qHTS Assay for NPC1 Promoter Activators; hit rate 2.4% among 320,000; Potency, µM (highest dose often 9.22 µM), for the others: at the highest dose activation, most hits filed as activators; Huh7 NPC1 promoter luciferase reporter, 24 h; AID 485313, 2010; also: % of control where 0% means no effect; nearly all actives have a fitted effect of over 60% in size
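Huh7 cells stably carrying NPC1 promoter–luciferase, plated in Opti-MEM with 10% FBS for 2 h, were exposed to compound in DMSO for 24 h at 37 °C; luciferase reagent was added for 10 min and luminescence read.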
Rab9 promoter act: qHTS Assay for Rab9 Promoter Activators; Huh7 Rab9 promoter-luciferase reporter, luminescence, 24 h; Potency, µM (highest dose often 9.22 µM), for the others: at the top dose activation, negative = inhibition, usual class: activators; hit rate 2.8% among 320,000; AID 485297, 2010; also: % of control where 0% means no effect; nearly all actives have a fitted effect of over 60% in size
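Huh7 reporter line, Rab9 promoter upstream of luciferase. Compound exposure 24 h at 37 °C in reduced-serum medium with 10% FBS. Read-out: luminescence.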
ELG1 genotox: qHTS screen for small molecules that induce genotoxicity in human embryonic kidney (HEK293T) cells expressing luciferase-tagged ELG1; AID 504466, 2011; hit rate 1.3% among 330,000; HEK293T ELG1-luciferase reporter, luminescence, 16 h; Potency, µM (doses to about 46 µM), for inactives: at the highest dose activity change, positive = activation, hits mostly activators; also: % of control where 0% means no effect; nearly all actives have a fitted effect of over 60% in size
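HEK293T cells expressing luciferase-tagged ELG1 were exposed to compound or DMSO vehicle for 16 hr at 37 °C and 5% CO2. Luciferase activity was then measured with ONE-Glo after 30 min at room temperature.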
FLuc counter: qHTS profiling assay for firefly luciferase inhibitor/activator using purifed enzyme and Km concentrations of substrates (counterscreen for miR-21 project); hit rate 6.9% among 360,000; purified FLuc, Km substrates, luminescence inhibition; Potency, µM (series often up to 57.5 µM), for the others: at the highest dose activity change, negative = inhibition, hits mostly inhibitors; AID 588342, 2011;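 also: plate controls were vehicle for no effect and reference inhibitor for full effect; nearly all actives have a fitted effect of over 55% in size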
Target sequence (P08659 whole entry, looked up): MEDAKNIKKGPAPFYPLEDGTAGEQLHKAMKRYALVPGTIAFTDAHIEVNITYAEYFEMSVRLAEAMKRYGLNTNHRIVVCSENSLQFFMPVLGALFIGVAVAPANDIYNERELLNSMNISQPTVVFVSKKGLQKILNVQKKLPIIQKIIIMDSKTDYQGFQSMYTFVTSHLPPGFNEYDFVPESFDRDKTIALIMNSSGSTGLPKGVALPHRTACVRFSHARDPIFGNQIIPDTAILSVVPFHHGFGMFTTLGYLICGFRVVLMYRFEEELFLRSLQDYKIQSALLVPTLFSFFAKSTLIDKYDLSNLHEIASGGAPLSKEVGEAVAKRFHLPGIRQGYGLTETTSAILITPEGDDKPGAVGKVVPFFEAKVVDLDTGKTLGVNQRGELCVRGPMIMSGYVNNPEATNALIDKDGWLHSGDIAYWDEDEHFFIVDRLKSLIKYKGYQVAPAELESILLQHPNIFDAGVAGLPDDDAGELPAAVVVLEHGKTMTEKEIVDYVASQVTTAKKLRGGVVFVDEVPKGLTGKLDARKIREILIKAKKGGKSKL
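Purified P. pyralis luciferase, 10 nM final, with Km-level 10 uM D-luciferin and 10 uM ATP in 50 mM Tris acetate pH 7.5, 10 mM Mg acetate, 0.01% Tween-20, 0.05% BSA; 6-point qHTS titration about 60 µM downward; luminescence read.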
The depositor's hits bear a star; [ ] = another dose, or the depositor's remark. Compounds with a hit are over-represented: about 9.2% of the library has one in this group of screens. Calls follow the shape of the dose curve; as a rule, active = well fitted curve in the direction sought with a large enough effect; inconclusive = small, poorly fitted or top-dose-only effect, or another doubt; inactive = no such curve, though single readings can be large; an effect the other way counts as inactive or inconclusive. Potency is read from the fitted curve at half-maximal effect.

For CCc1ccc(-c2nc(SCC(=O)N3CCOCC3)n[nH]2)cc1 the results were ELG1 repair inh inconclusive, NPC1 promoter act 7.0%, Rab9 promoter act 21.7%, ELG1 genotox 9.5% and FLuc counter 16.9µM*.
Screening COc1ccc([C@@H](C)NC(=O)c2ccc3oc(C(C)C)nc3c2)cc1 returned ELG1 repair inh 0.0%, NPC1 promoter act inconclusive, Rab9 promoter act inconclusive, ELG1 genotox 3.3%[9.26 µM] and FLuc counter 16.9µM*.
`CC(C)CCn1c(-c2nonc2N)nc2ccccc21` gave ELG1 repair inh 23.1µM*, SMN2 splice up 3.6%, NPC1 promoter act -2.9%, Rab9 promoter act -1.3%, ELG1 genotox -6.5% and FLuc counter -1.3%.
COc1ccc(-n2nc(C(=O)NCC(=O)NCCCN3CCCCCC3)c3ccccc3c2=O)cc1Cl was read as ELG1 repair inh 7.6%, SMN2 splice up -58.9%, NPC1 promoter act -6.3%, Rab9 promoter act -3.3%, ELG1 genotox -2.4% and FLuc counter 3.8%.
CC(=O)NC(CC(=O)OCC(=O)c1cc(C)ccc1C)c1ccccc1 (stereo unspecified) was read as ELG1 repair inh -1.1% and ELG1 genotox 0.6%.
`CC(=O)Nc1ccc2c(c1)N(C(C)=O)c1ccccc1CC2` gave ELG1 repair inh 20.6µM*, NPC1 promoter act -9.1%, Rab9 promoter act -9.1%, ELG1 genotox -1.6% and FLuc counter 2.2%.
Screening O=C(Nc1ccc(Cl)cc1Cl)c1csc(-c2cccnc2)n1 returned ELG1 repair inh inconclusive, NPC1 promoter act 2.82µM*, Rab9 promoter act inconclusive, ELG1 genotox 12.8% and FLuc counter inconclusive.
Screening Cc1ccc(S(=O)(=O)N(C)c2ccc(C(=O)N3CCN(Cc4ccc5c(c4)OCO5)CC3)cc2)cc1 returned ELG1 repair inh 6.51µM*, SMN2 splice up -69.1%, NPC1 promoter act -13.0%, Rab9 promoter act -30.2%, ELG1 genotox -6.2% and FLuc counter 3.9%.
COc1ccccc1CN1CCCC2(CCN(C(=O)c3cnccn3)CC2)C1 was read as SMN2 splice up -10.0%.
`Cc1ccc(OCC(=O)Nc2ccc3nc(SCC(=O)N4CCCC4)sc3c2)cc1` gave FLuc counter -19.2%.
For CC(=O)Nc1ccc(NC(=S)NC(=O)C2CC2)cc1 the results were ELG1 repair inh inconclusive, NPC1 promoter act 14.1%, Rab9 promoter act 25.7%, ELG1 genotox inconclusive and FLuc counter -14.6%.
`N#C/C(=C/c1cn(-c2ccccc2)nc1-c1cccc(OCc2ccccc2)c1)C(=O)NCCCn1ccnc1` gave ELG1 repair inh 13µM*, SMN2 splice up -0.9%, NPC1 promoter act 0.2%, Rab9 promoter act -4.1%, ELG1 genotox -8.5% and FLuc counter -28.8%.
`O=C(COC(=O)c1ccco1)Nc1nc2c(F)c(F)c(F)cc2s1` gave ELG1 repair inh 2.9%, NPC1 promoter act 2.0%, Rab9 promoter act -3.6%, ELG1 genotox 0.0% and FLuc counter 0.7%.
For CSc1nnc(-c2ccccc2Cl)o1 the results were ELG1 repair inh inconclusive, SMN2 splice up 13.8%, NPC1 promoter act 9.9%, Rab9 promoter act 21.9%, ELG1 genotox inconclusive and FLuc counter inconclusive.
Screening COc1ccc(OCCSc2ncn[nH]2)cc1 returned ELG1 repair inh inconclusive, NPC1 promoter act inconclusive, Rab9 promoter act inconclusive, ELG1 genotox 12.6% and FLuc counter 13.5µM*.
Screening COc1ccc(OC)c(NS(=O)(=O)c2c(C(=O)N3CCCCCC3)c(C)n(C)c2C)c1 returned ELG1 repair inh 2.6%, NPC1 promoter act -0.3%, Rab9 promoter act -2.9%, ELG1 genotox 0.0% and FLuc counter 0.2%.
For CCOc1ccccc1NC(=O)c1c(NCc2cccs2)sc2c1CCCCC2 the results were FLuc counter -5.1%.
O=C(/C=C\c1cccs1)N1CCN(Cc2ccc3c(c2)OCO3)CC1 was read as ELG1 repair inh -12.1%, SMN2 splice up -55.6%, NPC1 promoter act -4.0%, Rab9 promoter act 11.0%, ELG1 genotox 4.6% and FLuc counter -10.7%.
`COc1ccc(-c2ccc(SCC(=O)c3cccs3)nn2)cc1` gave ELG1 repair inh inconclusive, SMN2 splice up 12.6µM*, NPC1 promoter act 12.3%, Rab9 promoter act 27.1%, ELG1 genotox inconclusive and FLuc counter 10.7µM*.
CCCc1nnc(NC(=O)c2cccc(OC)c2)s1 was read as ELG1 repair inh inconclusive, SMN2 splice up inconclusive, NPC1 promoter act 3.16µM*, Rab9 promoter act 4.47µM*, ELG1 genotox inconclusive and FLuc counter 23.9µM*.
Screening O=C(COC(=O)c1cc(S(=O)(=O)N2CCOCC2)ccc1Cl)Nc1ccccc1Cl returned ELG1 repair inh -7.2%, NPC1 promoter act 1.1%, Rab9 promoter act -2.9%, ELG1 genotox -1.4% and FLuc counter 2.3%.
Screening Cc1nc2ccccn2c1-c1csc(Nc2cccc(O)c2)n1 returned ELG1 repair inh inconclusive, NPC1 promoter act 0.9%, Rab9 promoter act -1.0%, ELG1 genotox 2.1% and FLuc counter -7.0%.
`COc1cc(/C=C2\CCc3ccccc3C2=O)cc(OC)c1OC` gave ELG1 repair inh inconclusive, SMN2 splice up -35.2%, NPC1 promoter act 1.3%, Rab9 promoter act -2.0%, ELG1 genotox 0.3% and FLuc counter inconclusive.
`Cc1ccc(C)c(N2CCN(C(=O)C3CCN(c4nc(-c5ccc(C(C)C)cc5)no4)CC3)CC2)c1` gave FLuc counter 12µM*.
`CCOc1ccc2nc(N3CCCC(C(=O)NCCc4ccc(SC)cc4)C3)sc2c1` (stereo unspecified) gave SMN2 splice up 20µM* and FLuc counter -19.7%.
`CC(Oc1ccc(Cl)cc1Cl)C(=O)OCn1nnc2ccccc2c1=O` (stereo unspecified) gave ELG1 repair inh -5.5%, SMN2 splice up -6.3%, NPC1 promoter act -3.9%, Rab9 promoter act 1.4%, ELG1 genotox 1.1% and FLuc counter -0.2%.

Source: PubChem
